Bioassay records: PubChem BioAssay, National Center for Advancing Translational Sciences (NCATS)
Hits are enriched below; roughly 3.1% of the tested compounds scored in any of these assays.
IL2 activator: activators of IL-2. activation, % (series mostly up to about 46 µM). 360,000 compounds, 0.065% hits. AID 652025. IL-2 activation reporter assay, cell-based qHTS; stimulated with anti-CD3/CD4/CD28 beads; in transgenic mouse T cells; in the data active means activation above about 50%; inconclusive means mostly about 30% to 49%
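Using fluorescent plate cytometry, EGFP and DsRed are detected in transgenic mouse T cells stimulated 18 h at 37 degrees C with antibody-coated beads after 60 min compound pretreatment.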
Nrf2 activator: Nrf2 pathway activation; Potency, µM (highest dose often 46.1 µM), most hits filed as activators; 410,000 compounds, 0.31% hits; AID 624171; AREc32 ARE-luciferase reporter (MCF7-derived line), luminescence, 24 h; further: nearly all actives have a fitted effect of over 65% in size
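Reporter line AREc32 (ARE-Fluc), seeded overnight in OPTI-MEM with 5% FBS; compound pin-transferred, 24 hr at 37 deg C, 5% CO2; luminescent read-out.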
ELG1 repair inh: ELG1-dependent DNA repair inhibition. 330,000 compounds, 2.3% hits. HEK293T ELG1-luciferase reporter, luminescence, 16 h; DNA damage induced by 5-fluorouridine. Potency, µM (highest dose often 46.1 µM), usual class: inhibitors; further: nearly all actives have a fitted effect of over 55% in size
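Quantitative HTS, concentration-response format. 2,000 cells/well co-treated with 5-fluorouridine and compound, 16 hr in 5% CO2 at 37 °C; ONE-Glo luminescence read after 30 min.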
BRCA1 expr up: activators of BRCA1 expression; 380,000 compounds, 1.1% hits; AID 624202; Potency, µM (top dose mostly 46.1 µM), most hits filed as activators; MCF7-BRCA1-FFLuc reporter, luminescence, 48 h; response scale: scaled: vehicle 0%, 10 µM genistein 100%; further: nearly all actives have a fitted effect of over 80% in size
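MCF7-BRCA1-FFLuc cells, 2000/well in phenol-red-free MEM, attached 2 h then treated 48 h at 37 C. Luciferase luminescence read 15 min after reagent; normalized to genistein maximum activation (10microM) and DMSO, concentration-response fitted.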
Of the large screens only hits and unclear results are named; the others gave an inactive call. Unless noted, the call rests on the fitted dose curve; in most records, active means well fitted curve in the direction sought with a large enough effect; inconclusive means small, poorly fitted or top-dose-only effect, or another doubt; inactive means no such curve, though single readings can be large; an effect the other way counts as inactive or inconclusive.

CN(C(=O)CSc1nc2ccccc2n1CC(=O)N(C)C1CCCCC1)c1ccccc1	none (no result: IL2 activator, ELG1 repair inh)
COC(=O)C1=C(C)N(Cc2ccccc2)C(=NCc2cccc(C(F)(F)F)c2)N[C@H]1c1cccc(C(F)(F)F)c1	ELG1 repair inh 18µM
Cn1c(=O)c2c(nc(NCc3ccc4c(c3)OCO4)n2Cc2ccccc2)n(C)c1=O	ELG1 repair inh 16µM
Cc1ccnc(S(=O)(=O)Cc2ccc([N+](=O)[O-])cc2)n1	Nrf2 activator 13µM
c1ccc(Oc2cnc3ccccc3n2)cc1	none
Cc1c(Cl)cccc1-n1nnc(-c2nc(-c3ccc4c(c3)OCO4)no2)c1C	none (no result: IL2 activator, ELG1 repair inh, BRCA1 expr up)
CCc1nc(N)c(C#N)c(-c2ccco2)c1C	Nrf2 activator 2.5µM
C/C(=N/NC(=O)c1ccc2c(c1)OCO2)c1cccc([N+](=O)[O-])c1	ELG1 repair inh inconclusive, BRCA1 expr up 5µM
CCn1cc(C(=O)NCCN(CC(C)C)CC(C)C)c(=O)c2cc(S(=O)(=O)N(C)C3CCCCC3)ccc21	none (no result: IL2 activator, ELG1 repair inh)
O=C(Nc1ccc(Cl)c(Cl)c1)c1ccc(Cl)c(Cl)c1	ELG1 repair inh inconclusive
COc1ccc(/C=C/C(=O)NC(=S)NNC(=O)c2cc(OC)c(OC)c(OC)c2)cc1OC	ELG1 repair inh inconclusive
Cc1nc2c(ccc3nc(NC(=O)c4ccc5c(c4)OCCO5)sc32)s1	ELG1 repair inh inconclusive, BRCA1 expr up 2.8µM
COc1cccc2cc(-c3nc(-c4ccccc4F)no3)c(=O)oc12	none (no result: IL2 activator, ELG1 repair inh, BRCA1 expr up)
C[C@H](CO)N1C[C@H](C)[C@@H](CN(C)S(=O)(=O)c2ccccc2)Oc2ccc(NC(=O)C3CC3)cc2C1=O	ELG1 repair inh 18µM
COc1ccccc1NS(=O)(=O)c1cc(NC(=O)c2ccc(Cl)nc2)ccc1Cl	ELG1 repair inh 13µM
CC(=O)N1c2ccc(S(=O)(=O)N3CCC(C(=O)NCc4ccc(Cl)cc4)CC3)cc2CC1C (configuration not stated)	ELG1 repair inh 10µM
CN(C)c1ccc(CNC(=O)C2CCN(S(=O)(=O)c3cn(C)cn3)CC2)cc1	none (no result: IL2 activator, ELG1 repair inh, BRCA1 expr up)
COc1ccc(CCN(C)c2ncnc3sccc23)cc1OC	ELG1 repair inh inconclusive
O=C(OCn1ncc(Cl)c(Cl)c1=O)c1ccc(C(F)(F)F)cc1	Nrf2 activator 10µM, ELG1 repair inh inconclusive
CCC(=O)Nc1nc(C)c(-c2csc(Nc3cccc(C(=O)O)c3)n2)s1	none
O=c1[nH]c(C2CCN(S(=O)(=O)c3ccc(F)cc3)CC2)nc2c1nnn2Cc1ccc2c(c1)OCCO2	ELG1 repair inh 26µM
O=c1c2ccccc2nc(/C=C/c2ccc(O)cc2)n1CCc1ccccc1	ELG1 repair inh 23µM
Cc1ccc(Oc2cc([N+](=O)[O-])cc3c2C(=O)Nc2ccccc2O3)cc1	IL2 activator 72.3, ELG1 repair inh inconclusive
O=C(C[C@@H]1C/C=C\CC[C@H](Cc2ccc(F)cc2)C(=O)OC[C@@H]2CCCN2C1=O)N[C@H](CO)Cc1ccccc1	ELG1 repair inh 20.6µM
N#Cc1ccccc1Cn1cc(/C=N/Nc2ccc([N+](=O)[O-])cn2)c2ccccc21	IL2 activator 74.0, ELG1 repair inh 6.51µM
Cc1sc2ncnc(SCC(=O)c3ccc4c(c3)OCCO4)c2c1-c1ccccc1	ELG1 repair inh 10.3µM
COc1ccccc1C(=O)Nc1ccnn1C1CCN(Cc2cc(C)c(C)cc2C)CC1	ELG1 repair inh 23.1µM
CCOc1ccc(N(C)C(=O)CS(=O)(=O)c2cccc3nsnc23)cc1	none (no result: IL2 activator, ELG1 repair inh)
C[C@@H]1CN([C@@H](C)CO)C(=O)Cc2cc(NC(=O)Nc3ccc(C(F)(F)F)cc3)ccc2O[C@@H]1CN(C)S(=O)(=O)c1ccc(Cl)cc1	ELG1 repair inh 21µM
CCc1ccc(-c2nc3cc(NC(=O)c4ccc(F)cc4)ccc3o2)cc1	none (no result: IL2 activator, ELG1 repair inh, BRCA1 expr up)
Cc1nc(C)c(-c2ccc(SCC(=O)Nc3ccc(C)c(Cl)c3)nn2)s1	none
COc1ccc2sc(N(Cc3cccnc3)C(=O)C3COc4ccccc4O3)nc2c1 (configuration not stated)	none (no result: IL2 activator, ELG1 repair inh, BRCA1 expr up)
Cc1ccc(/C=C/C(=O)Nc2ccncc2)o1	none
CCn1c(SCC(=O)N/N=C/c2ccc(C)o2)nnc1-c1ccc(C(C)(C)C)cc1	none
CCN(CC)c1nc(-c2ccccn2)nc(-c2ccccc2)c1C#N	ELG1 repair inh 11.6µM
O=C1C=C(C#Cc2ccccc2)C[C@@H](c2ccc(F)cc2)C1	Nrf2 activator 8.91µM (no result: ELG1 repair inh)
CN(C)C(=O)c1cc(C(=O)c2ccc(F)cc2Cl)c[nH]1	ELG1 repair inh inconclusive
COc1ccc(CNC(=O)c2nn(C)c3c2CS(=O)(=O)c2ccccc2-3)cc1	none
Cc1ccc(S(=O)(=O)c2[nH]c(-c3ccccc3)nc2SC(C)C(=O)O)cc1 (configuration not stated)	none (no result: IL2 activator, ELG1 repair inh, BRCA1 expr up)
C=CC[C@@H](CC(=O)N(CCO)Cc1ccccc1)C(=O)N[C@H](C)COC(=O)[C@@H](CC=C)Cc1ccc(F)cc1	ELG1 repair inh inconclusive
O=C(CCC(=O)N1CC2CCCN2c2ccccc21)NCc1ccc(Cl)cc1 (configuration not stated)	none (no result: IL2 activator, ELG1 repair inh)
Brc1ccc2ncnc(Nc3cccc4ccccc34)c2c1	none
Cc1ccc(NC(=O)C2CCCN(c3nnc(-n4c(C)ccc4C)s3)C2)c(C)c1 (configuration not stated)	none (no result: IL2 activator, ELG1 repair inh, BRCA1 expr up)
CCCCC(=O)Nc1ccc(NC(=O)c2ccccc2OC)cn1	ELG1 repair inh 18µM
Cc1ccc(-c2cc(C(=O)Nc3cc([N+](=O)[O-])ccc3C)no2)cc1F	none (no result: IL2 activator, ELG1 repair inh, BRCA1 expr up)
CC(=O)N1CCN(c2ccc(Nc3ncnc4c3oc3ccccc34)cc2)CC1	ELG1 repair inh inconclusive
COc1cc(C(=O)Nc2ccc3oc(-c4cccnc4)nc3c2)cc(OC)c1OC	ELG1 repair inh 23µM
CCOC(=O)c1ccccc1N/C=C/C(=O)c1ccccc1	Nrf2 activator 10µM (no result: ELG1 repair inh)
COc1ccc(NC(C)C(=O)N/N=C/c2ccc([N+](=O)[O-])s2)cc1 (configuration not stated)	ELG1 repair inh 18µM
Cc1ccc(-c2cn(-c3ccc(OC(F)F)cc3)c3[n+]2CCCCC3)cc1	ELG1 repair inh 9.2µM
O=C(CN1C(=O)CCc2cc(S(=O)(=O)N3CCOCC3)ccc21)Nc1cccc(Cl)c1	none (no result: IL2 activator, ELG1 repair inh)
Cc1cc(C)c(CN2CCC(n3nccc3NC(=O)c3ccccc3Cl)CC2)cc1C	none
C/C(=N\NC(=O)c1c(Cl)cnn1C)c1ccc(NC(=O)c2ccc(Br)o2)cc1	BRCA1 expr up 10µM
COc1ccc(CNC(=O)c2cc3c(=O)oc4ccc(C)cc4c3s2)c(OC)c1	none (no result: IL2 activator, ELG1 repair inh)
CC(=O)CC(=O)NC(=NC1CCCCC1)Nc1nc(C)cc(C)n1	ELG1 repair inh 10µM
CC(=O)Nc1ccc(-c2csc(NC(=O)CCCc3cccs3)n2)cc1	ELG1 repair inh 18µM
CN(C)Cc1c(O)ccc2cc(-c3nc4ccccc4n3C)c(=O)oc12	ELG1 repair inh inconclusive, BRCA1 expr up 13µM
COCCCNC(=O)CSc1nc2nc(C)c(Cc3ccccc3Cl)c(C)n2n1	none (no result: IL2 activator, ELG1 repair inh)
Cc1c(CC(=O)N2CCN(C(=O)C3COc4ccccc4O3)CC2)c(=O)oc2cc(O)c(Cl)cc12 (configuration not stated)	ELG1 repair inh inconclusive
COc1ccc(CCNC(=O)Cn2cc(C(=O)c3ccc(Cl)cc3)c(=O)c3ccc(C)nc32)cc1OC	none (no result: IL2 activator, ELG1 repair inh, BRCA1 expr up)
